Reference: PubChem BioAssay
The source made the active and inactive calls. No rule for the calls is given here.

The compounds below were run against Pantothenate synthetase (Mycobacterium tuberculosis (strain ATCC 25618 / H37Rv)) (UniProt P9WIL5) (assay: Coupled enzyme confirmation of inhibitors against recombinant Mtb PanC (AID 375;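 also: 0% = full reaction with vehicle and 100% = no enzyme background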)). Details: coupled enzyme assay; at 10 µM, active compounds read high.
Sequence of Pantothenate synthetase (Mycobacterium tuberculosis (strain ATCC 25618 / H37Rv)) (P9WIL5 whole entry, looked up): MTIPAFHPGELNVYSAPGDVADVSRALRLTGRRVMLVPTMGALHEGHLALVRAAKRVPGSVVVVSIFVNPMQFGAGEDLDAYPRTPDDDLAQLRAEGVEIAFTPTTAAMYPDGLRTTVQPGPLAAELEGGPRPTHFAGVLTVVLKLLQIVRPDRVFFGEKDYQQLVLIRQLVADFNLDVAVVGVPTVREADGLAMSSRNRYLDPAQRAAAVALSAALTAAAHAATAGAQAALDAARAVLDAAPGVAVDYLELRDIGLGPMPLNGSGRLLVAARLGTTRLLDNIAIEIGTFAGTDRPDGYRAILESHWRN

Row | SMILES | inhibition
1 | O=C(c1ccco1)N1CCN(c2ccc(Cl)cc2)CC1 | 5% (inactive)
2 | COc1ccc(CN(C2CCCC2)S(=O)(=O)c2ccc(-n3cnnn3)cc2)cc1OC | 0% (inactive)
3 | O=C(O)CCCC(=O)Nc1nc(-c2ccc(F)cc2)cs1 | 0% (inactive)
4 | CCc1c(C(=O)NCCc2ccc(OC)c(OC)c2)[nH]c(C)c1C(C)=O | 12% (inactive)
5 | O=C1CCc2cc(OCCCCc3nnnn3C3CCCCC3)ccc2N1 | 3% (inactive)
6 | CC(C)COC(=O)N(C)c1ccc(C(O)(C(F)(F)F)C(F)(F)F)cc1 | 5% (inactive)
7 | O=C(O)CCNc1nc(-c2ccccc2)nc2ccccc12 | 3% (inactive)
8 | COC(=O)c1cccc(NC(=O)Cc2coc3cc(OC)ccc23)c1 | 0% (inactive)
9 | CCCC(=O)Nc1ccc(NC(=O)c2ccccc2OC)cn1 | 0% (inactive)
10 | CCN1CCN(c2nc3c(c(=O)n(C)c(=O)n3C)n2CCSc2ncccn2)CC1 | 0% (inactive)
11 | C=CCn1c(SCc2ccc3nonc3c2)nnc1-c1cccs1 | 7% (inactive)
12 | O=C(CN1C(=O)CCS(=O)(=O)c2ccccc21)NCc1ccc(F)cc1 | 3% (inactive)
13 | O=C(CN1CCCN(S(=O)(=O)c2ccc(Br)cc2)CC1)Nc1ccc2c(c1)OCO2 | 4% (inactive)
14 | COCCN(C(=O)c1csnn1)C(C(=O)NC(C)(C)C)c1cccc(OC)c1 (stereo not given) | 1% (inactive)
15 | Cc1cccc(Nc2nc3c(c(=O)n(C)c(=O)n3C)n2Cc2ccccc2)c1 | 5% (inactive)
16 | CCN(Cc1cc2cc(OC)ccc2[nH]c1=O)C(=O)Cc1ccc(OC)cc1 | 0% (inactive)
17 | CNC(=O)c1ccsc1NC(=O)CN1C(=O)CCC1=O | 0% (inactive)
18 | O=C(NC1CCCC1)C(c1ccco1)N(Cc1ccccc1)C(=O)c1csnn1 (stereo not given) | 0% (inactive)
19 | Cc1ccc(-c2nn(-c3ccccc3)cc2/C=C(\C#N)c2cccc(C#N)c2)o1 | 0% (inactive)
20 | CC(=O)Nc1ccc(S(=O)(=O)n2cnc(C)c2)cc1 | 3% (inactive)

Row | SMILES | inhibition
21 | CCOc1ccc(C(c2nnnn2Cc2ccccc2)N2CCN(C(=O)c3ccco3)CC2)cc1 (stereo not given) | 2% (inactive)
22 | Cc1cc(NS(=O)(=O)c2ccc(N)cc2)no1 | 1% (inactive)
23 | Cc1ccccc1-n1c(Cn2c(=O)sc3ccccc32)nnc1SCC(=O)N1CCCC1 | 8% (inactive)
24 | COC(=O)c1c(N)n(-c2cc(OC)cc(OC)c2)c2nc3ccccc3nc12 | 1% (inactive)
25 | Clc1ccc(-n2nnnc2Sc2ncnc3sccc23)cc1 | 0% (inactive)
26 | Cc1ccc(S(=O)(=O)N2CCC(C(=O)NCCN3CCCCCC3)CC2)cc1 | 0% (inactive)
27 | Cc1ccc(/C=N/n2nnnc2N)o1 | 0% (inactive)
28 | COc1ccccc1N1C(=O)CC(Sc2nc(C)cc(C)n2)C1=O (stereo not given) | 0% (inactive)
29 | COc1cccc(Cn2c(OCC3CCCO3)nc3c2c(=O)n(C)c(=O)n3C)c1 (stereo not given) | 3% (inactive)
30 | CCOC(=O)N1CCN(S(=O)(=O)c2ccc(Br)s2)CC1 | 11% (inactive)
31 | Cc1ccc(C(=O)CSc2nnc(-c3cccnc3)n2N)cc1 | 5% (inactive)
32 | CC1(C)CC(=O)c2cc(OCC(=O)N3CCN(c4ccccc4F)CC3)ccc2O1 | 6% (inactive)
33 | CCCc1c(OCCCCc2nn[nH]n2)ccc(C(C)=O)c1O | 0% (inactive)
34 | NCCCCCc1nnc(SC/C=C/c2ccccc2)o1 | 0% (inactive)
35 | COc1ccc(C(=O)NC(=O)CSc2nnc(-c3ccco3)n2-c2ccccc2)cc1 | 0% (inactive)
36 | Cc1cc(C)cc(NS(=O)(=O)c2ccc3[nH]cc(C(=O)NCc4ccco4)c(=O)c3c2)c1 | 0% (inactive)
37 | COC(=O)c1ccc(CSc2nnc(-c3ccncc3)o2)o1 | 0% (inactive)
38 | CCOc1cc(NC(=O)c2ccco2)c(OCC)cc1NC(=O)CCC(=O)NCc1cccnc1 | 3% (inactive)
39 | S=C(N=Nc1ccccc1)NNc1ccccc1 | 0% (inactive)
40 | O=C(COC(=O)c1ccc(Br)o1)Nc1ccc(S(=O)(=O)N2CCCC2)cc1 | 5% (inactive)
